NCOA3 inh – human NCOA3 inhibition. inhibition, % at 3.6 µM. HEK293 GAL4-SRC3 luciferase reporter, luminescence. 0.17% of 360,000 active. Q9Y6Q9. AID 588352;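 active means inhibition above a per-campaign cutoff, the mean of all compounds plus 3 SD, cut at about 60% in these data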;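 further: higher means less SRC3-driven luciferase light from the GAL4 reporter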
NCOA2 inhibitor – inhibits human steroid receptor coactivator 2. HEK293 GAL4-SRC2 luciferase reporter, luminescence. Q15596. inhibition, % at 9 µM. 0.17% of 370,000 active;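 active means inhibition above the mean inhibition of all tested compounds plus 3 SD, set per campaign, cut at about 52% in these data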
Gli-Sufu block – Gli-Sufu pathway antagonism; Sufu-KO-LIGHT fibroblasts, Gli luciferase reporter luminescence; inhibition, % at 5 µM; 0.74% of 340,000 active; AID 588413;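 active means inhibition above about 55%, limit read from the data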
NCOA1 inh – inhibitors of human steroid receptor coactivator 1 (SRC1); inhibition, % at 3.6 µM; HEK293 GAL4-SRC1 luciferase reporter, luminescence; AID 588354; Q15788; 0.12% of 360,000 active;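 active means inhibition above the campaign mean plus 3 SD, with each screening campaign given its own cutoff, cut at about 60% in these data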
COUP-TFII inh – blocks human COUP-TFII nuclear receptor | P24468 | HEK293T NGFI-A luciferase reporter, luminescence | inhibition, % at 8.6 µM | 0.7% of 370,000 active | AID 686940;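 active means inhibition above a per-plate cutoff, mean inhibition of test wells between control levels plus 3 SD, cut at about 38% in these data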;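 further: cells cotransfected with COUP-TFII expression vector driving the NGFI-A reporter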
NR5A2 inv ag – NR5A2 inverse agonism in reporter assay; HEK293T StAR-luciferase reporter, LRH-1 transfected, 24 h; inhibition, % at 3.6 µM; O00482; 0.13% of 360,000 active;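 active means inhibition above the mean inhibition of all tested compounds plus 3 SD, cut at about 73% in these data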
Gli antag conf – Gli-SUFU antagonism confirmation, single concentration. inhibition, % at 5 µM. Sufu-KO-LIGHT cells, Gli luciferase reporter, luminescence. AID 602428. shares compounds with Gli-Sufu block. 40% of 2,500 active;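 active means mean inhibition at 5 µM reaching about 45%, limit read from the data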
Gli cytotox – cytotoxic in Gli-SUFU antagonist counter-screen; shares compounds with Gli-Sufu block; Sufu-KO-LIGHT cells cytotoxicity, ATP luminescence; cytotoxicity, % at 5 µM; 32% of 2,500 active;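 active means mean cytotoxicity at 5 µM above about 25%, limit read from the data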;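 further: cells exposed to compound overnight for roughly 16 to 18 hours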
Wnt3a counter – inhibits Wnt3a reporter, counter-screen for Gli-SUFU antagonists. inhibition, % at 6.25 µM. AID 651995. Wnt-LIGHT cells, Wnt3a-driven luciferase reporter, luminescence. 20% of 2,500 active. shares compounds with Gli-Sufu block;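 active means mean inhibition above about 25%, limit read from the data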
Large screens that a line does not name were inactive (follow-up assays come after a bar, where shown). Hits are enriched below; roughly 1.3% of the tested compounds scored in any of these assays.

Cc1ccccc1CNC(=O)C1C2C=CC3(CN(Cc4ccccc4)C(=O)C13)O2 (stereo not drawn)	none (no result: NCOA3 inh, Gli-Sufu block, NCOA1 inh, NR5A2 inv ag)
COc1ccccc1-c1nc(S(=O)(=O)c2ccccc2)c(N2CCCCC2)o1	none
CC1=C(C(=O)OC2CCCCC2)C(c2ccc(O)cc2)NC(=O)N1 (stereo not drawn)	Gli-Sufu block 96 | Gli antag conf inactive | Gli cytotox inactive | Wnt3a counter inactive
COc1ccc(-n2nnnc2SCC(=O)Nc2nnc(C)s2)cc1	Gli-Sufu block 59 | Gli antag conf inactive | Gli cytotox inactive | Wnt3a counter inactive
CCOCCCNC(=S)N1C2CCC1CC(NC(=O)Nc1ccc(C(=O)OCC)cc1)C2 (stereo not drawn)	Gli-Sufu block 70 | Gli antag conf inactive | Gli cytotox 31 | Wnt3a counter inactive
COc1cccc(C(=O)NCCN2CCN(c3ccc(Cl)cc3)CC2)c1	none | Gli antag conf inactive | Gli cytotox inactive | Wnt3a counter inactive
CN(C)S(=O)(=O)c1cccc(C(=O)N/N=C\c2ccc(-c3ccccn3)cc2)c1	none (no result: NCOA3 inh, Gli-Sufu block, NCOA1 inh, NR5A2 inv ag)
O=C(COc1cc2oc(=O)cc(-c3ccccc3)c2cc1Cl)NCc1ccccn1	none | Gli antag conf inactive | Gli cytotox inactive | Wnt3a counter inactive
CCC(C(=O)NCCC(C)C)n1ccc2cc(S(=O)(=O)N3CCCCC3)ccc21 (stereo not drawn)	Gli-Sufu block 67.2 (no result: NCOA2 inhibitor, COUP-TFII inh) | Gli antag conf inactive | Gli cytotox inactive | Wnt3a counter inactive
COc1ccc(CN2CCC(C(=O)Nc3ccc(Oc4cccnc4)cc3)CC2)c(C)c1C	Gli-Sufu block 60 | Gli antag conf inactive | Gli cytotox inactive | Wnt3a counter inactive
CCOC(=O)C(Cc1ccccc1)CP(=O)(OC)[C@@H](C)NC(=O)OCc1ccccc1 (stereo partly drawn)	none (no result: NCOA3 inh, Gli-Sufu block, NCOA1 inh, NR5A2 inv ag)
COc1ccccc1CN(C(=O)Cc1cccs1)C(C(=O)NC1CCCC1)c1ccncc1 (stereo not drawn)	Gli-Sufu block 56 | Gli antag conf inactive | Gli cytotox 27 | Wnt3a counter inactive
Cc1c(/C=N/NC(=O)c2ccccc2O)c2ccccn2c1C(=O)c1ccc(F)cc1	Gli-Sufu block 79 | Gli antag conf 71 | Gli cytotox inactive | Wnt3a counter inactive
CCCCCN1CCCCC(NC(=O)c2ccccc2OC)C1=O (stereo not drawn)	none (no result: NCOA3 inh, Gli-Sufu block, NCOA1 inh, NR5A2 inv ag)
O=c1c2c([nH]c3ccccc13)CCC2	Gli-Sufu block 60 | Gli antag conf inactive | Gli cytotox inactive | Wnt3a counter inactive
O=C1NCCN1Cc1ccc(Cl)cc1	none | Gli antag conf inactive | Gli cytotox inactive | Wnt3a counter inactive
Cc1cc(C)n2nc(N)c(N=Nc3ccc(Cl)cc3)c2n1	Gli-Sufu block 81 | Gli antag conf inactive | Gli cytotox inactive | Wnt3a counter inactive
COc1ccc(-n2cccc2/C=C2/NC(=O)N(c3cccc(Cl)c3)C2=O)cc1	none
C[C@@H]1CN([C@@H](C)CO)C(=O)CCCn2cc(nn2)CO[C@H]1CN(C)C(=O)NC1CCCCC1	none (no result: NCOA3 inh, Gli-Sufu block, NCOA1 inh, NR5A2 inv ag)
Fc1ccc(NCc2nnc(SCc3ccccc3)o2)cc1	none
Cc1ccc(S(=O)(=O)N2CCN(C(=O)C3CCN(c4ncnc5sc(C)c(C)c45)CC3)CC2)c(C)c1	Gli-Sufu block 67 | Gli antag conf 60 | Gli cytotox inactive | Wnt3a counter inactive
C[C@@H]1CN([C@H](C)CO)S(=O)(=O)c2ccc(Br)cc2O[C@H]1CN(C)CC1CCOCC1	none (no result: NCOA3 inh, Gli-Sufu block, NCOA1 inh, NR5A2 inv ag)
O=C(Nc1nncs1)c1cc2c(s1)CCC2	none
Cc1cc(C)n2nc(SCC(=O)c3cc(C)n(-c4cc(C)on4)c3C)nc2n1	none | Gli antag conf 52 | Gli cytotox 30 | Wnt3a counter 34
CCOc1ccc(NCC(=O)c2ccc(C)cc2)cc1	Gli-Sufu block 61 | Gli antag conf inactive | Gli cytotox inactive | Wnt3a counter inactive
COc1ccc(CN2CCN(C(=O)CC(C)C)CC2)c(OC)c1OC	none
COC(=O)[C@]12C[C@H](CC(=O)NCc3cccs3)C(=O)N(Cc3ccccc3)C1=C[C@H](C(C)(C)C)O[C@@H]2C	none (no result: NCOA3 inh, Gli-Sufu block, NCOA1 inh, NR5A2 inv ag)
O=C(Nc1cccs1)Nc1c(F)c(F)c(F)c(F)c1F	Gli-Sufu block 67.1 | Gli antag conf 71.8 | Gli cytotox 27.4 | Wnt3a counter 38.6
CCCCN=C1NN=C(c2ccc3c(c2)OCCO3)CS1	none
CC(C)(C)n1ncc2c(=O)n(Cc3cccc(Cn4cnc5c(cnn5C(C)(C)C)c4=O)c3F)cnc21	Gli-Sufu block 77 | Gli antag conf 78 | Gli cytotox 38 | Wnt3a counter inactive
O=C(NC1CCCc2c1cnn2-c1ccccc1F)c1ccccn1 (stereo not drawn)	none
CC(=O)Nc1ccc(NC(=O)c2ccc(S(=O)(=O)N(C)c3ccccc3)cc2)cc1	none
CCN1CCN(c2oc(-c3ccccc3C)nc2S(=O)(=O)c2ccccc2)CC1	none | Gli antag conf inactive | Gli cytotox inactive | Wnt3a counter inactive
CC(C)C[C@H]1COc2c(Cl)cccc2S(=O)(=O)N1Cc1ccc(F)cc1F	none (no result: NCOA3 inh, Gli-Sufu block, NCOA1 inh, NR5A2 inv ag)
CN(C1CCCCC1)S(=O)(=O)c1ccc(NC(=S)NC(=O)c2cccs2)cc1	Gli-Sufu block 63.0 | Gli antag conf inactive | Gli cytotox inactive | Wnt3a counter inactive
COCC(=O)N(C)[C@H]1C[C@H]2c3[nH]c4cccc(-c5cccc(F)c5)c4c3CCN2C(=O)[C@H]1[C@H](C)O	none (no result: NCOA3 inh, Gli-Sufu block, NCOA1 inh, NR5A2 inv ag)
COc1ccccc1NC(=O)Nc1ccc(Cc2ccncc2)cc1	none | Gli antag conf inactive | Gli cytotox inactive | Wnt3a counter inactive
CCOC(=O)NC1CCc2cc(OC)c(OC)c(OC)c2-c2ccc(SC)c(=O)cc21 (stereo not drawn)	Gli-Sufu block 55.2 | Gli antag conf 56.3 | Gli cytotox 67.5 | Wnt3a counter 26.1
O=C(NC1CCCc2c1cnn2-c1ccc(F)cc1F)c1ccccn1 (stereo not drawn)	none
Cc1n(Cc2ccccc2)c2ccccc2[n+]1Cc1ccccc1	none | Gli antag conf 62 | Gli cytotox 33 | Wnt3a counter inactive
Cc1ccccc1C(=O)N[C@@H](Cc1cccnc1)C(=O)N1CCC[C@H]1C(=O)NC1CCCC1	none (no result: NCOA3 inh, Gli-Sufu block, NCOA1 inh, NR5A2 inv ag)
CC(C)(C)NC(=O)CN(C(=O)CCC(=O)Nc1nccs1)c1cccc(C(F)(F)F)c1	none | Gli antag conf inactive | Gli cytotox inactive | Wnt3a counter inactive
Cc1cccc(N(CC(=O)NC(C)(C)C)C(=O)CCC(=O)Nc2nccs2)c1	none
CCC(C)(C)c1ccc(Oc2cccc(C(=O)O)c2)cc1	none
Cc1ccc(C)c(N2CCN(C(=O)C3CCCN(S(=O)(=O)c4c(C)noc4C)C3)CC2)c1 (stereo not drawn)	none
